In PubChem BioAssay AID431 (Sanford-Burnham Center for Chemical Genomics, 2006):
Out of some 63,000 compounds screened, about 1,100 (1.7%) were called active. This excerpt belongs to a sample that is enriched for actives. Potency and affinity values are given separately. Values without a mark were called inactive.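 Rule for the calls: active = compounds whose percent cytotoxicity in the single-dose primary screen, scaled between solvent and toxic-drug controls, exceeds 50; inactive = the rest.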

Test: viability loss of HPDE-C7K cells – cell-based, fluorescence, HTS, primary screen (AID 431);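 note: 0% = DMSO solvent wells and 100% = doxorubicin-treated wells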
Settings: HPDE-C7K KRASV12 cells, Alamar Blue viability, 48 h; at 10 µM; hits give high values

Question: With `CCOC(=O)c1c(N)sc(C(=O)Nc2ccc3c(c2)OCO3)c1C` as the compound, how does the cytotoxicity read?
Answer: 19.8%

Question: For `COC(=O)CSc1nnc(SCc2ccccc2)s1`, which cytotoxicity is on record?
Answer: -19.9%

Question: With `CCOc1ccc(C(=O)Nc2cccc(-c3nc4cccnc4o3)c2)cc1Cl` as the compound, how does the cytotoxicity read?
Answer: 56% (active)

Question: For `CSc1nc2sc3c(c2c2nnnn12)CCC3`, which cytotoxicity is on record?
Answer: 6.6%

Question: Which cytotoxicity does the source give for `Clc1ccc(OCc2nn3c(C4CCCCC4)nnc3s2)cc1` here?
Answer: 17.1%

Question: With `CC(C)(C)Nc1ncnc2c1cnn2-c1ccccc1` as the compound, how does the cytotoxicity read?
Answer: 17.2%

Question: Which cytotoxicity does the source give for `CCOC(=O)c1nc2ccccc2s1` here?
Answer: -9.2%

Question: For `CC(=O)Nc1cc(-c2nn3c(C)nnc3s2)ccc1C`, which cytotoxicity is on record?
Answer: 6.7%

Question: For `COc1ccc(C2C3=C(CCCC3=O)Nc3nc(SCc4ccccc4)nn32)cc1OC` (stereo not given), which cytotoxicity is on record?
Answer: -8.6%

Question: With `CCCCCOC(=O)c1ccc(NC(=O)c2ccco2)cc1` as the compound, how does the cytotoxicity read?
Answer: 80.3% (active)

Question: With `O=C(Nc1ccc(N2CCOCC2)c(Cl)c1)c1cccc(F)c1` as the compound, how does the cytotoxicity read?
Answer: 31.3%

Question: Which cytotoxicity does the source give for `CC1CC(c2ccccc2)n2nc(NC(=O)CCc3ccccc3)nc2N1` (stereo not given) here?
Answer: 3.9%

Question: For `COc1cccc(NC(=O)Cn2nnc(-c3ccccc3N)n2)c1`, which cytotoxicity is on record?
Answer: 6.3%

Question: For `C=COCCNC(=O)C1CC(=O)N(c2ccc(C)cc2)C1` (stereo not given), which cytotoxicity is on record?
Answer: 13.2%

Question: Which cytotoxicity does the source give for `Cc1ccc2nc(-c3cccc(NC(=O)c4ccco4)c3)[nH]c2c1` here?
Answer: 65.5% (active)

Question: With `COc1ccc(CCn2c(C)ccc2C)cc1OC` as the compound, how does the cytotoxicity read?
Answer: -8.8%

Question: For `CCC(=O)Oc1ccc(-c2nc(-c3cccnc3)no2)cc1`, which cytotoxicity is on record?
Answer: -6.1%

Question: With `c1nc(NCCN2CCOCC2)c2sc3nc(N4CCOCC4)c4c(c3c2n1)CCC4` as the compound, how does the cytotoxicity read?
Answer: 18.4%

Question: Which cytotoxicity does the source give for `COc1ccc(-c2n[nH]c(C)c2-c2cnn(-c3ccccc3)c2)c(O)c1` here?
Answer: 29.6%

Question: For `Cc1ccccc1OCCCC(=O)Nc1ccc(N2CCOCC2)cc1`, which cytotoxicity is on record?
Answer: 1.2%

Question: With `O=C(NCc1ccco1)c1sc(=S)n2c1[nH]c(=O)c1ccccc12` as the compound, how does the cytotoxicity read?
Answer: 81.4% (active)

Question: With `COc1cccc(-c2nc(NCC3CCCO3)c3ccccc3n2)c1O` (stereo not given) as the compound, how does the cytotoxicity read?
Answer: 55.1% (active)

Question: For `CN(C)CC(=O)c1ccc(-c2ccccc2)cc1`, which cytotoxicity is on record?
Answer: -1.7%

Question: For `Fc1ccc(Br)cc1C1C=C(c2ccc(Br)s2)Nc2ncnn21` (stereo not given), which cytotoxicity is on record?
Answer: 56.5% (active)

Question: For `Cc1cc(C)c2nc(-c3ccccn3)cc(C(=O)Nc3cc(C)on3)c2c1`, which cytotoxicity is on record?
Answer: 8.1%

Question: For `CCn1c(SCC(=O)Nc2ccc(N3CCOCC3)c(Cl)c2)nnc1-c1ccc(N)cc1`, which cytotoxicity is on record?
Answer: 3.4%

Question: Which cytotoxicity does the source give for `O=C(NC1CCCC1)C1CC1c1ccccc1` (stereo not given) here?
Answer: 17.8%

Question: For `CCCn1c(SCC(=O)NC(=O)NCc2ccco2)n[nH]c1=O`, which cytotoxicity is on record?
Answer: -2.3%

Question: With `CCCc1nc(NC2CCCCC2)c(C#N)c2c1COC(C)(C)C2` as the compound, how does the cytotoxicity read?
Answer: -33.6%

Question: With `C=CCn1c(SCC(=O)Nc2c(C)cccc2C)nnc1-c1cnccn1` as the compound, how does the cytotoxicity read?
Answer: -10%
